Sm TGR inh: inhibitors of Schistosoma mansoni thioredoxin glutathione reductase | Q962Y6 | purified TGR, DTNB reduction, TNB absorbance 405 nm | Potency, µM (titrated, usually from 114 µM), usual class: inhibitors | 360,000 compounds, 3% hits | AID 485364; note: nearly all actives have a fitted effect of over 60% in size
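TGR 20 nM + NADPH 100 uM (dispensed conc.), cpd preinc 15 min RT; start with NADPH (500 uM addition) then DTNB (15 mM addition). Kinetic TNB absorbance, 405 nm filter. Four-parameter Hill fit across titration.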
FBPA Giardia inh: inhibitors of Giardia lamblia fructose-1,6-bisphosphate aldolase; A8B2U2; purified Giardia FBPA; 290,000 compounds, 0.71% hits; Potency, µM (series often up to 59.6 µM), actives largely listed as inhibitors; note: nearly all actives have a fitted effect of over 55% in size
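40 nM FBPA preincubated 10 min at RT with compound (up to 57.5 uM final), then substrate plus GAPDH/TPI/NAD/arsenate coupling and diaphorase/resazurin added. Fluorescence read after 20 min at RT, 525/598 nm.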
CHX counter: affects cycloheximide protein synthesis inhibition readout, counter-screen | cell reporter, cycloheximide protein synthesis inhibition counterscreen | max response, % | 300,000 compounds, 12% hits | AID 2314; in the data active = max response mostly above about 13%, no sharp cut-off; inactive = mostly below about 14%; note: read at 38.3 µM for the half of the compounds with a filed dose
Shiga inhibitor: blocks Shiga toxin action in Vero cells. Vero cells, Shiga toxin protein synthesis inhibition reporter. inhibition, % at 38.7 µM. 290,000 compounds, 9.2% hits; in the data active = inhibition mostly above about 28%, no sharp cut-off; inactive = mostly below about 43%
Tb PYK inh: inhibitors of Trypanosoma brucei pyruvate kinase | Q57TT1 | TbPYK enzyme, Kinase-Glo Plus ATP luminescence, 45 min | Potency, µM (highest dose often 76.8 µM), hits mostly inhibitors | 410,000 compounds, 0.12% hits | AID 624173; note: nearly all actives have a fitted effect of over 50% in size
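T. brucei PYK with substrate was exposed to pin-transferred compounds across a concentration series, then started with 130 uM ADP (final). After 45 min at room temperature, Kinase-Glo Plus luminescence was read, normalized and curve-fitted.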
LmPK inh: blocks Leishmania mexicana pyruvate kinase activity; Q27686; purified LmPK, Kinase-Glo ATP luminescence, 1 h; Potency, µM (series often up to 57.5 µM), most hits filed as inhibitors; 290,000 compounds, 0.37% hits; AID 1721
Target sequence (Q27686 whole entry, looked up): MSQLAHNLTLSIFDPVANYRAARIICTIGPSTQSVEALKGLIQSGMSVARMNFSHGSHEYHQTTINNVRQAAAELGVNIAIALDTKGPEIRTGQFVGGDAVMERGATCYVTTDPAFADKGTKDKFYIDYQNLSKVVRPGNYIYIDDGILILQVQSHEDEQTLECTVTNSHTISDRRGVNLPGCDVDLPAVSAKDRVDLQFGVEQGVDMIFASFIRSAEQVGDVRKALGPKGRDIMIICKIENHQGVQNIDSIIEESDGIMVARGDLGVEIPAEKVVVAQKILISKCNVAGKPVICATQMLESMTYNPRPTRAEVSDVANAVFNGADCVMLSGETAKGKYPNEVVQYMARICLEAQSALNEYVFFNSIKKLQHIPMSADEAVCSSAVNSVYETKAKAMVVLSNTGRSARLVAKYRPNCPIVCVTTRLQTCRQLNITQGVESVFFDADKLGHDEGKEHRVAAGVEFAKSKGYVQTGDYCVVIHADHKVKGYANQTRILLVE
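Purified LmPK (0.1 nM) with 0.5 mM PEP and 0.1 mM ADP in imidazole buffer pH 7.2 with MgCl2/KCl, 1 h at room temperature. ATP formed was read by luciferase luminescence and normalized to no-enzyme and uninhibited controls.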
Hits are given with their value; . = inactive; ? = inconclusive; / = not tested or not shown; [ ] = dose if it differs, or a comment. The full list was thinned out, with hits kept by preference. Unless noted, calls come from the whole dose curve; as a rule, active = well fitted curve in the direction sought with a large enough effect; inconclusive = small, poorly fitted or top-dose-only effect, or another doubt; inactive = no such curve, though single readings can be large; an effect the other way counts as inactive or inconclusive.

SMILES	Sm TGR inh	FBPA Giardia inh	CHX counter	Shiga inhibitor	Tb PYK inh	LmPK inh
COC(=O)c1ccc(-c2nc3ccc(C)cc3o2)cc1	.	.	76	154	.	.
OCC1(Cc2ccccc2)CCN(Cc2cnc(-c3cccc4ccccc34)nc2)CC1	.	.	.	.	.	.
CCOC(=O)/C=C/C(=O)N1CCc2ccccc21	.	.	.	.	.	?
CCOC(=O)/C=c1\s/c(=C(\C#N)C(=O)NC)n(-c2ccccc2)c1=O	.	.	.	.	.	.
COc1ccc(SCC(CC(C)C)N2CCN(C)CCC2=O)cc1 (configuration not stated)	/	.	25	53	/	/
Cc1nnc(NC(=O)CCC2CCCCC2)s1	/	/	/	/	.	/
Cn1c(NC(=O)/C=C\c2ccccc2)cc(=O)n(C)c1=O	.	.	36	80	.	.[11.5 µM]
Cc1nc2c(-c3ccc(F)cc3)c(C)nn2c(C)c1CCC(=O)NCc1ccc(Cl)cc1	.	/	/	/	.	/
COc1cccc(NC(=O)C(=O)c2cn(CC(=O)N3CCCC3)c3ccccc23)c1	.	/	16.7	29.1	.	.
Cc1c(C(=O)N2CCN(C)CC2)oc2ccc(Br)cc12	.	.	33.4	46.3	.	.
Nc1ncnc2c1[nH]c(=O)n2C1CC(O)C(CO)O1 (configuration not stated)	/	.	/	/	/	/
Cc1cccnc1NC(=S)NC(=O)c1oc2ccccc2c1C	.	?	39.8	78.8	.	.
Cc1cccc2c(N=Nc3ccccc3)c(O)[nH]c12	?	.	65	57	.	.
CCCCc1ccc(NC(=O)Nc2cccnc2)cc1	.	.	76.1	152.9	.	.
C/C(=N\NC(=S)NC1CCCCC1)c1cccs1	.	.	28	58	.	.
O=C(O)c1ccc(N/N=C/c2ccc(-c3cccc(Cl)c3)o2)cc1	.	.	60.1	82.5	.	.
S=C1NC(c2ccccc2)=NCN1c1ccc(Cl)cc1	.	.	27	.	.	.
Cc1ccc(NC(=O)c2ccc3snnc3c2)cc1	.	.	18	.	.	.
CN(CC(=O)Nc1ccc(Cl)c(C(F)(F)F)c1)C(=O)/C=C/c1ccco1	.	.	.	37	.	.
O=c1[nH]c(=O)n(C2CCCCC2)c(O)c1C1=Nc2ccccc2SC(c2ccc(Cl)cc2)C1 (configuration not stated)	.	/	/	/	.	/
O=C1/C(=C/C=C/c2ccco2)SC(=S)N1NS(=O)(=O)c1ccccc1	1.78µM	?	.	.	.	.
COc1cc(O)cc(O)c1C(=O)/C=C/c1ccccc1	?	.	8.9	.	.	.
COc1cc(-c2cc3n(C)c(C)c(CCC(=O)NC4CCCCC4)c(=O)n3n2)cc(OC)c1OC	.	/	/	/	.	/
COc1ccc(CCOC(=O)c2cccc(NC(C)=O)c2)cc1	.	/	36	52	.	.
COc1cccc(NC(=S)/C(=C(\[O-])c2ccc(C)c([N+](=O)[O-])c2)[n+]2ccccc2)c1	?	?	39	51	.	.
SMILES	Sm TGR inh	FBPA Giardia inh	CHX counter	Shiga inhibitor	Tb PYK inh	LmPK inh
O=S(=O)(NC(=S)NC1CCCCC1)c1cccs1	25µM	?	.	.	.	.
O=C(Nc1cccc2cccnc12)c1cccc2ccccc12	.	.	.	.	.	.
Cc1nc2ccc(NC(=O)Cc3cccs3)cc2s1	.	.	29.4	59.6	.	.
O=C(/C=C/c1ccccc1Cl)Nc1ccc2c(c1)C(=O)NC2=O	.	.	.	58	.	.
CC(=O)[C@@H]1[C@@H]2C(=O)N(C3CCCCC3)C(=O)[C@@H]2C2c3ccccc3C=CN21 (some centres not stated)	25.1µM	/	.	.	/	.
CN(C)c1ccc(C=Nc2ccccc2C(N)=O)cc1	.	.	26.4	.	.	?
CCOC(=O)c1cc(C#N)c(=S)[nH]c1C	.	.	.	.	?	.
O=P(O)(O)CCCl	/	.	.	.	/	/
CCOC(=O)c1cnc2c(Cl)c(Cl)ccc2c1Nc1ccc(N(C)C)cc1	.	/	/	/	.	/
CCOc1ccccc1CNC(=O)CCc1c(C)nn(-c2ccc(N3CCCCC3)nn2)c1C	.	/	/	/	.	/
OC[C@@H]1CN(CCNc2ccccc2)C[C@H](n2cnc3c(NCc4ccncc4)ncnc32)O1	/	/	/	/	.	/
Cc1ccc(CNC(=O)c2sc3nc4n(c(=O)c3c2C)CCCCC4)cc1	.	/	/	/	?	/
Nc1cccc(-c2nc3ncccc3o2)c1	.	.	31	56	.	.
COc1ccc(NC(=O)COc2ccc(Br)cc2)c(OC)c1	.	.	13.4	30.2	.	.
CCN(Cc1ccccc1)C(=O)CCc1c(C)nc2c(c(C)nn2-c2ccc(C)c(C)c2)c1C	.	/	/	/	.	/
C=CCNC(=S)/N=c1/scc(C)n1C	.	.	19.0	.	.	.
C/C(=N\NC(=O)c1ccccc1)c1ccc2c(c1)OCO2	.	.	51.4	95.7	.	.
COc1ccc(C(CC(=O)Nc2nccs2)n2cccc2)cc1 (configuration not stated)	.	.	31	150	.	.
COc1ccc(C(=O)NC(=S)NCc2ccco2)cc1Br	50µM	/	.	.	.	.
COc1ccc(/C=C/C(=O)c2ccc(C(=O)/C=C/c3ccc(OC)c(OC)c3)cc2)cc1OC	.	.	27.9	.	.	.
O=C(CCCc1c[nH]c2ccccc12)N1CCOCC1	.	.	19	.	.	.
CCCCc1nc2ccn(CC(=O)N(C)C)c(=O)c2n1Cc1ccc(-c2ccccc2-c2nn[nH]n2)cc1	/	?	.	.	/	/
CCOC(=O)c1cnc(-c2ccccc2)nc1N	.	.	57.3	125.7	.	.
CCCN1CCc2cccc3c2C1Cc1ccc(O)c(O)c1-3 (configuration not stated)	/	12.6µM	/	/	/	/
O=C1C2C(C(=O)N1Cc1ccco1)C1C=CC2C12CC2 (configuration not stated)	.	.	.	.	.	.
SMILES	Sm TGR inh	FBPA Giardia inh	CHX counter	Shiga inhibitor	Tb PYK inh	LmPK inh
COc1cc(CN2CCN(c3ccccc3F)CC2)cc(OC)c1O	14µM	.	.	.	.	.
Cc1ccc(NC(=O)COC(=O)c2ccco2)cc1	.	.	36.7	54.1	.	.
Cc1cccc(CN2CCc3c(OCC(=O)NCc4ccco4)cccc3C2=O)c1	.	.	13	.	.	.
CCCCCCCCCCCCCCCC[N+](C)(C)Cc1ccccc1	/	/	/	/	.	/
Cc1cc(Oc2ccc(C(C)(C)C)cc2)nc(N2CCOCC2)n1	.	.	.	.	.	.
C=C(CC1([C@@H](NP(=O)(c2ccccc2)c2ccccc2)[C@H]2C[C@@H]2CCN(C(=O)OCC)S(=O)(=O)c2ccc(C)cc2)CC1)c1ccccc1	/	.	/	/	/	/
COc1cc2cnc(-c3ccccc3)c(-c3cc(OC)c(OC)c(OC)c3)c2cc1OC	3.16µM	/	/	/	.	/
COCC(C)n1c(C)cc(C(=O)Cn2nc(C(=O)O)c3ccccc3c2=O)c1C (configuration not stated)	.	.	.	54.6	.	.
N#CC1(NC(=O)CN2C(=O)c3ccccc3C2=O)CCCCC1	.	/	/	/	.	/
CC(C)Cc1nnc(NC(=O)CCC(=O)NC2CCCCC2)s1	.	/	.	.	.	.
CC(=O)Nc1ccc(NC(=O)C(F)(F)F)cc1	.	.	.	.	.	.
COc1cc2c(cc1OC)CN(C(=O)c1ccccc1C(=O)O)CC2	79.4µM	.	.	.	.	.
COc1ccc2nc(N3C(=O)/C(=C/c4ccccc4)NC3=S)sc2c1	.	.	.	.	.	.
COc1ccc(CN(C(=O)c2cc3ccccc3oc2=O)C2CCCC2)cc1	.	.	.	.	.	.

High-throughput results deposited in PubChem BioAssay by National Center for Advancing Translational Sciences (NCATS).
